# Source: PubChem BioAssay AID1852 (Sanford-Burnham Center for Chemical Genomics, 2009)
# Hit rate of the full screen: of about 2,500 compounds, about 1,100 (44%) were called active. The set was probably picked from earlier hits. The list shows a part of the results. Unmarked numbers belong to inactive results.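 Rule for the calls: active = inhibition above 50% at 4 µM in the single-point screen; inactive = inhibition of 50% or less.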
# Experiment: TNF-a-driven NF-kB reporter inhibitors, primary screen, selectivity assay for NOD1/NOD2 signaling inhibitor project, cell-based, HEK293T NF-kB-Luc, luminescence (AID 1852)
# Settings: TNF-a induced, 14 h, at 4 µM, hits give high values
row,SMILES,inhibition
1,O=S1(=O)Nc2c(ccc3cccnc23)-c2ccccc21,104% (active)
2,O=C(Nc1nc2ccccc2[nH]1)c1cc(F)cc(F)c1,80.3% (active)
3,CC(=O)c1cccc(NS(=O)(=O)c2ccc(-c3cnc(C4CC4)o3)cc2)c1,66.3% (active)
4,Cn1nccc1C(=O)NC1CCCc2c1cnn2-c1ccccc1F (stereo not drawn),51.8% (active)
5,COCCOC(=O)c1[nH]c2c(c1C)C(=O)CC(c1cc(OC)c(OC)c(OC)c1)C2 (stereo not drawn),58.3% (active)
6,COc1ccccc1N1CCN(C(=S)Nc2ccc3nc(N4CCOCC4)cc(C)c3c2)CC1,38.6%
7,O=[N+]([O-])c1ccc(O)c(/C=N\N=C2c3ccccc3-c3ccccc32)c1,77% (active)
8,CCC(C)NC(=O)Cn1cnc2sc(C)c(S(=O)(=O)N3CCN(c4ccccc4OC)CC3)c2c1=O (stereo not drawn),9.7%
9,COc1ccc(Br)cc1/C=C/c1ccc2cccc(O)c2n1,52.6% (active)
10,CC(=O)Nc1nnc(S(=O)(=O)N2CCN(c3ccc(Cl)cc3[N+](=O)[O-])CC2)s1,-2.9%
11,COc1ccc(-c2n[nH]c(C)c2-c2ccc(OC)c(OC)c2)c(O)c1,28.7%
12,CCN1/C(=C/c2cc[n+](C)cc2)C=Cc2cc(C)ccc21,66% (active)
13,Oc1c(CN2CCN(c3ccccn3)CC2)cc(Cl)c2cccnc12,20.4%
14,CCOC(=O)C1CCN(c2ncnc3c2cnn3-c2ccc(Cl)cc2)CC1,36.4%
15,Cc1ccc(S(=O)(=O)N(C)C)cc1NC(=O)COC(=O)/C=C/c1cnc2ccccc2n1,12%
16,COc1cc(-c2n[nH]c(=S)n2-c2ccc(C)cc2)cc(OC)c1OC,2.4%
17,O=C1/C(=C\c2cccnc2)CN(Cc2ccccc2)C/C1=C\c1cccnc1,107% (active)
18,Cc1c(C(=O)Nc2nc3ccccc3[nH]2)oc2ccc(Br)cc12,98.6% (active)
19,C/C(=N\NC(=O)c1ccccc1Cl)c1ccccn1,97.3% (active)
20,Cc1nn(-c2cccc(Cl)c2)c2nc(C(F)(F)F)[nH]c(=O)c12,58.8% (active)
21,O=C(Nc1ccc(Br)c2ccccc12)c1ccc2ccccc2c1O,42.5%

row,SMILES,inhibition
1,O=C(NNC1=C(C(=O)C(F)(F)F)CCC1)c1ccccc1O,15%
2,CC(=O)c1cccc(Nc2ncnc3ccc(Br)cc23)c1,60.8% (active)
3,CC1Cc2ccccc2N1C(=S)NC(=O)c1cccc(Br)c1 (stereo not drawn),103% (active)
4,COc1ccc(C(=O)/C(C#N)=N/Nc2cccc([N+](=O)[O-])c2)cc1,87.9% (active)
5,O=C(c1cn(-c2ccccc2)nc1-c1ccccc1)n1nnc2ccccc21,27.6%
6,COc1ccc(OC)c(CCNC(=O)c2ccc3c(=O)[nH]c4c(C(=O)NC(C)C)sc(=S)n4c3c2)c1,35.7%
7,O=[N+]([O-])c1ccc(Sc2cccc3cccnc23)c([N+](=O)[O-])c1,103% (active)
8,CCNC(=O)/C(C#N)=C/c1c(N2CCN(c3cccc(Cl)c3)CC2)nc2c(C)cccn2c1=O,-19.8%
9,CCC(C)Cn1c(O)cc2nn(-c3nc4ccccc4s3)c(=O)c-2c1C (stereo not drawn),77.4% (active)
10,COc1ccc(-c2cnc(N)nc2-c2ccc(OC)cc2O)cc1,70.5% (active)
11,CCCn1c(NC(=O)c2ccc(Cl)c(S(=O)(=O)N3CCCC3)c2)nc2ccccc21,24.9%
12,CC(Oc1ccc(Br)cc1)c1nc2c3ccccc3nc(=S)n2[nH]1 (stereo not drawn),101% (active)
13,O=C(/C=C/c1ccc2c(c1)OCO2)Nc1nc(-c2ccccc2)cs1,103% (active)
14,O=C(c1ccc(S(=O)(=O)c2ccccc2Cl)c([N+](=O)[O-])c1)N1CCCCCC1,26.2%
15,CCOC(=O)C1CCCN(C(=O)c2ccc3c(=O)n(CCOC)c(=S)[nH]c3c2)C1 (stereo not drawn),21.6%
16,CC(=O)c1c(C)[nH]c(C(=O)Nc2nc(-c3ccc(-c4ccccc4)cc3)cs2)c1C,-7.7%
17,COCCn1c(C)cc(C(=O)CSc2nnc3ccccn23)c1C,17.3%
18,Cc1nc(N2CCN(c3ccccc3O)CC2)c2c(-c3ccccc3)csc2n1,-13.5%
19,Cc1ccc(Cl)cc1N1CCN(C(=O)c2cc3c(=O)[nH]c4ccccc4c3n2C)CC1,89.7% (active)
20,CC(=O)NC(c1ccc(C)cc1)c1cc([N+](=O)[O-])c2cccnc2c1O (stereo not drawn),76.4% (active)
21,CC1=CC(=O)C=C(C)C1=NOS(=O)(=O)c1ccccc1,48.1%

row,SMILES,inhibition
1,O=C1C=C(N2CCOCC2)c2ccccc2C1=O,23.7%
2,NC(=O)c1cc2ccncc2c2ccccc12,90.8% (active)
3,Cc1cccc(NC(=O)c2cccc(NS(=O)(=O)c3ccc(Cl)cc3)c2)c1,23.1%
4,COc1cccc(-c2nc(CS(=O)(=O)CC(=O)NCCc3ccccc3)c(C)o2)c1,11.1%
5,COc1cc(/C=C(/C(=O)c2cccs2)c2nc3ccccc3[nH]2)ccc1O,31.5%
6,C=CCN(CC=C)C(=S)NC(=O)c1ccc(-c2ccccc2)cc1,104% (active)
7,COc1ccc(OC)c(S(=O)(=O)N2CCN(c3ccccc3OC)CC2)c1,5%
8,Cc1cc(OCC(=O)Nc2ccncc2)cc(C)c1Cl,41%
9,CC(C)(C)c1ccc(C(=O)O/N=C(\N)c2ccccc2)cc1,51% (active)
10,C/C(=N\Nc1nc2ccccc2[nH]1)c1ccccn1,101% (active)
11,Nc1nn2c(-c3ccccc3)cc(=O)[nH]c2c1N=Nc1ccc(O)cc1,-17.5%
12,COc1ccc(-n2ncc(Cl)c(Cl)c2=O)cc1,78.2% (active)
13,COc1cc(NS(=O)(=O)c2ccc3ccccc3c2)c2ncccc2c1,55.6% (active)
14,COc1ccc(-c2cn[nH]c2-c2ccc(OC)cc2O)cc1,69.2% (active)
15,COc1ccc2cc3c(N)nn(C(=O)c4ccc(F)cc4)c3nc2c1,60.6% (active)
16,COc1ccccc1CN(C)C(=O)c1cc(-c2cc(OC)c(OC)c(OC)c2)nc2ccccc12,20.3%
17,COc1ccc(/C=C/C(O)=C2/C(=O)N(C)C3(C)CC2c2ccccc2O3)cc1 (stereo not drawn),-8.9%
18,COc1cccc(-c2coc3c(C)c4oc(=O)c(CCC(=O)O)c(C)c4cc23)c1,69.3% (active)
19,Cc1ccc(NC(=O)C2CCN(c3ncnc4c3nc3n4CCCCC3)CC2)cc1Cl,31.7%
20,COc1ccc(N2C(=O)C(Cl)=C(Oc3cccc(OC)c3)C2=O)cc1,13%
21,CC(C)c1noc2ncc(C(=O)c3cc(Cl)cc(Cl)c3O)cc12,60.1% (active)
